# Results taken from ChEMBL document CHEMBL3988442, “University of Dundee, Small-Polar-MMV Screening Library” (2021).
# Screen size: about 48,000 compounds; about 13,000 (27%) showed an effect of 50% or more. The list shows a part of the results.
# Test system: Wolbachia pipientis
# Experiment: Anti-Wolbachia Cell-Based Screen
# Type: functional
# Design: scale not given: in the data most compounds retested in dose-response had high values
# Conditions: 5 µM
row,SMILES,Percent Effect
1,Cc1ccc(C(NC(=O)CCNC(=O)c2ccoc2)C(F)(F)F)cc1 (stereo not given),20.44%
2,CC(C)[C@H]1COC(=O)N1Cc1nncn1C(C)C,9.429%
3,Cc1cc(N2CCC3(CCCN(CCO)C3=O)C2)nc2ccccc12 (stereo not given),93.99%
4,CC(O)CN(c1ccccc1)S(=O)(=O)c1cc(C(=O)O)cc2c1CCC2 (stereo not given),5.053%
5,COCCO[C@@H]1CCN(C(=O)c2ccc(C)o2)[C@@H]1Cc1cccnc1.O=C(O)C(F)(F)F,18.38%
6,O=C(COCc1ccccc1Cl)N1CCCC(n2ccnc2)C1 (stereo not given),103.7%
7,O=c1c(CN2CCSCC2)coc(O)c1CN1CCCC1,112.9%
8,CC(C)C(=O)N1CCN(C(=O)c2cscn2)[C@H]2CS(=O)(=O)C[C@H]21,2.64%
9,CS(=O)(=O)N1CCC2(CN(C(=O)c3cccnc3)C2)C1.O=C(O)C(F)(F)F,-8.829%
10,Cc1nnc(CN(C)CC(=O)N2CCCC(C(F)(F)F)C2)n1C (stereo not given),-17.87%
11,CC(Cn1cccn1)NCc1nc(-c2cccc(Cl)c2)no1 (stereo not given),-1.118%
12,Cn1cccc1C(=O)N1C[C@@H]2COC[C@]2(CNS(C)(=O)=O)C1,-3.959%
13,O=C(Nc1ccc(-n2cncn2)nc1)N(CC1CCOC1)C1CC1 (stereo not given),3.822%
14,CCOc1ccc(C(F)(F)F)cc1NCc1cc(C)on1,-4.345%
15,CN(Cc1ccncc1)C1COC2(CCN(c3ncc(F)cn3)CC2)C1.O=C(O)C(F)(F)F.O=C(O)C(F)(F)F (stereo not given),-12.58%
16,O=C(NCCc1ccccc1)c1cn(CCNCc2cccnc2)nn1,-1.891%
17,CC(C)NC(=O)N1CCCCCC1C1CCN(c2ncccn2)CC1 (stereo not given),-15.72%
18,Cc1cc(N(C)C)cc(C2CCN(S(=O)(=O)c3cccnc3)C2)n1 (stereo not given),129.7%
19,Cc1csc(CCNC(=O)C2CCOC2)n1 (stereo not given),0.3325%
20,Cc1ccc(NC(=O)N(C)C)c(C(=O)OCC(=O)NC2CCCC2)c1,-9.857%
21,Cc1nc(C)n(CC2CCCN(Cc3ncc(C(C)(C)C)o3)C2)n1 (stereo not given),87.18%
22,COc1ccc(CN(C)C2CSCCSC2)c2cccnc12,-27.46%

row,SMILES,Percent Effect
1,Cc1csc(C2CCCCN2C(=O)CCCn2cncn2)n1 (stereo not given),-9.865%
2,CCCn1ncc(-c2ccnc(NC3CC(C)(C)NC(C)(C)C3)n2)c1C,10.1%
3,COc1cccc(CC(=O)N2Cc3nccn3CC(CN(C)C)C2)c1 (stereo not given),80.89%
4,Cc1noc(C2CCN(Cc3cc(=O)n(C)c(=O)n3C)CC2)n1,2.603%
5,CCc1nc(CN(C(C)=O)C2CCN(CCc3cnn(C)c3)C2)no1 (stereo not given),-3.276%
6,CC[C@@]1(O)CCN(C(=O)c2ccc(-c3ccco3)cc2)C[C@H]1O,-5.125%
7,COC(=O)CNC(=O)CSCc1nc(O)c2c(C)c(C)sc2n1,7.048%
8,CCc1nsc(N2CCCN(C(=O)COc3ccccc3)CC2)n1,6.055%
9,O=C1CN(C(=O)C2CCOCC2)CCN1Cc1ccc(Cl)cc1,-5.322%
10,CCOc1ncccc1C(=O)NC1CC(=O)N(CC(F)(F)F)C1 (stereo not given),-4.406%
11,Cc1ccc(C)c(S(=O)(=O)CCNC2CCc3ncnn3C2)c1 (stereo not given),114%
12,O=C(NCc1ccccc1CN1CCCC1=O)Nc1nncs1,-15.38%
13,COc1ccc(CNC(=O)Cc2csc(C(C)=O)c2)cc1,2.837%
14,C[C@H](C(=O)N1Cc2ccccc2CC2(CCCN2C)C1)c1ccccc1 (stereo not given in full),111.3%
15,COc1ccc(-c2cc(N)on2)cc1,77.55%
16,CC(C)c1nc2n(n1)CC(NCC(=O)N(C)Cc1cccs1)CC2 (stereo not given),-0.7675%
17,NCC(c1ccc(Cl)cc1)N1CCc2sccc2C1 (stereo not given),85.2%
18,COCCN1CCN(S(=O)(=O)c2ccccc2)Cc2cccnc21.O=C(O)C(F)(F)F,100.4%
19,CSc1ccc2cc(CN(C)CCc3cn[nH]c3)c(=O)[nH]c2c1,4.017%
20,Cc1ncc(-c2ccnc(SCCN(C)C)n2)c(-c2ccco2)n1,91.76%
21,Cc1cnn(C2CN(CC(=O)Nc3cccnc3)C2)c1,-2.546%
22,COCC(=O)NCc1cc(=O)n2c(n1)CN(C)CCC2.O=C(O)C(F)(F)F,104.3%

row,SMILES,Percent Effect
1,CN(C)C(=O)c1cnn2c1OCCC2,85.82%
2,CC(C)(C)c1n[nH]c(C2CN(CCc3cccs3)CCO2)n1 (stereo not given),121.2%
3,COc1ncnc2c1CCN(c1cccc(F)c1)CC2,16.21%
4,O=C(c1ccccc1)C1CCN(Cc2cc3c(cc2O)CCC3)CC1,-3.001%
5,Cc1ccc2nc(C3CCCN3Cc3scnc3C)[nH]c2c1 (stereo not given),-7.773%
6,CC(C)c1nc(C2CCCN2CC(=O)N2CCc3ccccc32)no1 (stereo not given),8.047%
7,O=C(CCc1cccs1)N1CCCC1c1noc(C2CC2)n1 (stereo not given),100.7%
8,COCCNC(=O)CSc1nnc(OC(C)C)s1,5%
9,CC(C)NC(=O)N1CCC(c2nccn2C(C)C)CC1,0.5032%
10,CNC(=O)COC(=O)c1cccc(-n2ccc(C(F)(F)F)n2)c1,-11.26%
11,N#Cc1ccc(NCCC2CCN(CC(F)(F)F)CC2)nc1,-12.29%
12,Cc1csc(Nc2nccnc2C2CCCN2C(=O)C(C)C)n1 (stereo not given),0.9263%
13,N#CCCNC(=O)CN1CCC(c2cc3ccccc3[nH]2)CC1,7.04%
14,CC1CCCN(CCNC(=O)c2cncnc2C(C)C)C1 (stereo not given),11.51%
15,Cc1nsc(NC(=O)NC2CCCN(C)C2)n1 (stereo not given),-12.87%
16,Cn1ccnc1CN1CCO[C@H]2C(CNC(=O)c3ccco3)CC[C@@H]21.O=C(O)C(F)(F)F (stereo not given in full),-4.038%
17,O=c1cc(CN2CCCC2)nc2n1CCCN(CC1CCOCC1)C2,2.964%
18,COc1ccc(CCN2CCc3c(nc(C4CC4)n3C)C2)cc1,-1.016%
19,CN1CC(c2cc(O)nc(NCc3cccc(F)c3)n2)CC1=O (stereo not given),104.4%
20,COc1ccc(-c2n[nH]cc2CN(C)Cc2nnc(C)o2)c(F)c1,5.542%
21,COCCN1CCOCC2(CCCN(Cc3cccc(F)c3)C2)C1.O=C(O)C(F)(F)F.O=C(O)C(F)(F)F (stereo not given),114.4%
